High-throughput results from PubChem.
Shown are actives, neighbours in structure and some others; about 3.7% of the full set was active somewhere.
NALP3 yeast inh: NALP3 inhibition in yeast. Yeast reconstituted NLRP3/ASC/caspase-1, beta-gal luminescence, 24 h. inhibition, % at 10 µM. actives 0.39% (n = 330,000). AID 2825;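 active = inhibition of 50% or more; inactive = inhibition below 50%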
PfHsp90 set2: growth inhibition of yeast expressing Plasmodium Hsp90 | inhibition, % at 9.4 µM | S. cerevisiae expressing PfHsp90, BacTiter-Glo ATP, 48 h; yeast lacking PDR1 and PDR3 efflux regulators | actives 0.32% (n = 310,000);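 active = every replicate shows inhibition above about 80%, whatever the replicate mean, limit read from the data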
tim23-1 inh: growth inhibitors of tim23-1 mutant yeast | inhibition, % at 20 µM | S. cerevisiae tim23-1 growth, BacTiter-Glo luminescence, 24 h | AID 463212 | actives 1.3% (n = 330,000);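 active = growth inhibition of the mutant yeast at or above 50%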;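 also: temperature-sensitive mutant grown at 25 °C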
tim10-1 inh: inhibits growth of tim10-1 mutant yeast. S. cerevisiae tim10-1 ts strain growth, BacTiter-Glo, 24 h. inhibition, % at 20 µM. actives 2.2% (n = 330,000). AID 463190;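 active = inhibition of at least 40%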;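 also: mutant grown at 25 °C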
TIM10 inh: TIM10 yeast growth inhibition; S. cerevisiae TIM10 strain growth, BacTiter-Glo luminescence, 24 h; inhibition, % at 10 µM; actives 1.4% (n = 330,000); AID 463195;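 active = inhibition of 40% or more at the single tested concentration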;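 also: wild-type TIM10 isogenic control strain grown at permissive 25 °C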
tim23-1 confirm: confirmation of tim23-1 mutant yeast growth inhibitors. actives 83% (n = 4,400). shares compounds with tim23-1 inh. S. cerevisiae tim23-1 growth, BacTiter-Glo luminescence, 24 h. inhibition, % at 20 µM;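 active = inhibition above about 39% in either of two replicate wells at 20 µM, limit read from the data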;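 also: temperature-sensitive tim23-1 mutant grown at 25 °C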
Large screens that a line does not name were inactive (follow-up assays come after a bar, where shown).

COc1ccc(NCc2ccc([N+](=O)[O-])s2)cc1	tim23-1 inh 58 | tim23-1 confirm 69
O=C(Nc1c2c(nn1-c1ccc(F)cc1)CS(=O)(=O)C2)c1ccc(S(=O)(=O)N2CCOCC2)cc1	none
CC(=O)Oc1ccc(-c2cccc(C(=O)NCCCO)c2)cc1	none
COc1ccc(CCNc2oc(-c3ccccc3OC)nc2C#N)cc1OC	none
O=C(Nc1cc(-c2ccccc2)[nH]n1)c1ccccc1	tim23-1 inh 52 | tim23-1 confirm 56
COc1ccc(N2CCN(c3nc4cc(C)ccc4cc3C=O)CC2)cc1	tim23-1 inh 52 | tim23-1 confirm 45
Oc1ccc(N=Nc2n[nH]c(-c3ccc(Br)cc3)n2)cc1	none (no result: NALP3 yeast inh, tim23-1 inh, tim10-1 inh, TIM10 inh)
O=C(NC(=S)NCc1ccccc1)c1ccc2c(c1)OCO2	tim23-1 inh 50.1 | tim23-1 confirm 42.7
Cc1ccc(Nc2nc3ccccc3c(=O)s2)cc1C	none
CC(NC(=O)/C=C/c1cnc2ccccc2n1)C12CC3CC(CC(C3)C1)C2 (stereo not drawn)	tim23-1 inh 60 | tim23-1 confirm 50
C/C(=N\OCC(=O)N/N=C/c1ccccc1)c1cccs1	none
COc1ccc2nc(NC(=O)c3ccco3)sc2c1	tim23-1 inh 52 | tim23-1 confirm inactive
COc1ccccc1C(=O)COC(=O)Cc1ccccc1F	tim23-1 inh 52 | tim23-1 confirm 54
CN(CC(=O)Nc1ccccc1Cl)C(=O)COC(=O)c1cccs1	none
Brc1ccc(OCc2nc(-c3ccccn3)n[nH]2)cc1	tim23-1 inh 52 | tim23-1 confirm 53
Cc1ccc(NC(=O)NC(=O)COc2c(F)c(F)cc(F)c2F)c(C)c1	none
Nc1ncnc2c1ncn2[C@@H]1O[C@H](CO)C[C@H]1O	tim23-1 inh 60 | tim23-1 confirm 65
O=c1c2ccccc2c(-c2n[nH]c(=S)o2)nn1Cc1ccccc1	none
Cc1ccc(S(=O)(=O)CCC(=O)OCc2nnc(-c3ccc([N+](=O)[O-])cc3)o2)cc1	none (no result: NALP3 yeast inh, tim23-1 inh, tim10-1 inh, TIM10 inh)
COc1ccc(OC)c(CCNC(=O)Cn2cccc2C(=O)c2ccccc2C)c1	tim23-1 inh 96 | tim23-1 confirm inactive
COc1cc(OC)cc(-c2nc3ccccc3c(=O)o2)c1	none
COc1cccc2c1C(=O)c1c(O)c3c(c(O)c1C2=O)C[C@](O)(C(C)=O)C[C@H]3O[C@@H]1C[C@@H](N)[C@@H](O)[C@@H](C)O1	tim23-1 inh 51 | tim23-1 confirm 44
Cc1ccc(Nc2nc(Cl)c(C=O)s2)cc1Cl	tim23-1 inh 66.9 | tim23-1 confirm 70.8
O=C(CCl)Nc1cn(-c2ccccc2)nc1-c1ccccc1	tim23-1 inh 60 | tim23-1 confirm inactive
CC1CN(C(=O)c2ccccc2)c2ccccc2NC1=O (stereo not drawn)	none
CCOc1ccc(C(=O)NCC(=O)OCc2cc(C(C)=O)ccc2OC)cc1	none
COc1cc(/C=C/C(=O)OCC(=O)NCc2ccccc2OC)ccc1O	tim23-1 inh 89 | tim23-1 confirm inactive
O=C(O)C1CC(c2ccccc2)=Nc2ccccc2S1 (stereo not drawn)	none
COc1ccccc1N(CC(=O)NCCSCc1cccc(C)c1)S(=O)(=O)c1ccccc1	none
Cc1c(N2C(=O)/C(=C\c3ccccc3O)SC2=S)c(=O)n(-c2ccccc2)n1C	tim23-1 inh 67 | tim23-1 confirm 63
COC(=O)c1ccccc1NC(=O)C1CCCC1	none
CCCCNC(=S)N/N=C/c1cc(C)ccc1C	tim23-1 inh 53 | tim23-1 confirm 42
CCCCn1c(C23CC4CC(CC(C4)C2)C3)n[nH]c1=S	tim23-1 inh 53 | tim23-1 confirm 50
CCc1nnc(NC(=O)CSc2nnc(CNc3cccc(Cl)c3)n2CC)s1	none
CC(C)CN1C(=O)c2ccc(NC(=O)c3ccco3)cc2C1=O	tim23-1 inh 52 | tim23-1 confirm 53
CCCCN(CC)CCCNC(=O)c1cc2cc3ccc(C)cc3nc2o1	none
CCOc1ccc(Nc2ccc([N+](=O)[O-])c3nonc23)cc1	tim23-1 inh 67 | tim23-1 confirm 61
Nc1ccc2nc(SCc3cccc(F)c3)sc2c1	tim23-1 inh 57 | tim23-1 confirm 46
CNc1nc(N)c(C(=O)C23CC4CC(CC(C4)C2)C3)s1	tim23-1 inh 51 | tim23-1 confirm 50
COc1cccc(C2=NN(C(=O)c3ccco3)C(c3ccco3)C2)c1 (stereo not drawn)	tim23-1 inh 51.8 | tim23-1 confirm 41.4
N#Cc1nc(-c2cccs2)oc1NCc1ccccc1Cl	tim23-1 inh 56 | tim23-1 confirm 54
Cc1cccc(/C=N/NC(=O)c2ccccc2OCc2cccc(Br)c2)n1	tim23-1 inh 51 | tim23-1 confirm 55
Cc1ccc2ccc3cccnc3c2n1	none (no result: NALP3 yeast inh, tim23-1 inh, tim10-1 inh, TIM10 inh)
O=C(NC1Cc2ccccc2C1)c1cc(COc2ccc(F)cc2Cl)on1	none
O=C(N/N=C/C=C\c1ccco1)c1cccs1	tim23-1 inh 64 | tim23-1 confirm 53
Cc1c(Cl)cccc1NC(=S)NC(=O)c1cncc(Br)c1	none
Cc1cc(C)nc(NC(=O)c2cc([N+](=O)[O-])cc([N+](=O)[O-])c2)n1	none
COc1cccc(C(=O)Nc2nc3ccccc3s2)c1	none
COc1ccc(C2=NNC(c3ccco3)=Nc3ccc(F)cc32)cc1	none
Cc1ccc(S(=O)(=O)N(C)CC(=O)NNC(=O)CCNS(=O)(=O)c2cccc(C)c2)cc1	none
NC(=O)c1ccc(N=Cc2c(O)ccc3ccccc23)cc1	tim23-1 inh 57 | tim23-1 confirm 45
C=C(C(=O)Oc1ccccc1C(C)(C)C)c1ccccc1	tim23-1 inh 59 (no result: PfHsp90 set2) | tim23-1 confirm 56
CC(=O)c1ccc(N2CCN(C(=S)Nc3cccc(Cl)c3)CC2)cc1	tim23-1 inh 96 | tim23-1 confirm inactive
Cc1cc(C(=O)COC(=O)c2ccc([N+](=O)[O-])o2)c(C)n1CC1CCCO1 (stereo not drawn)	tim23-1 inh 54 | tim23-1 confirm 55
O=C(COc1ccc(Cl)cc1Cl)N/N=C/C1CC=CCC1 (stereo not drawn)	none
Cc1ccc2nc(NC(=O)c3ccco3)sc2c1	tim23-1 inh 64 | tim23-1 confirm inactive
COc1ccc(CCn2c(-c3ccccc3)nc3c(c(=O)c4ccccc4n3C)c2=O)cc1	none (no result: PfHsp90 set2)
CCC(C)Nc1nc2ccccc2n2c(C)nnc12 (stereo not drawn)	none
CCC(C)n1c(=O)c(C(=O)Nc2ccccc2S(N)(=O)=O)c(O)c2ccccc21 (stereo not drawn)	tim23-1 inh 54 | tim23-1 confirm inactive
COc1ccc2nc(Nc3ccccc3)sc2c1	tim23-1 inh 56 | tim23-1 confirm inactive
O=C(NC(=S)NCc1ccccc1)C1CCCCC1	tim23-1 inh 54.8 | tim23-1 confirm inactive
CCOc1ccc(NS(=O)(=O)c2ccc3c(c2)CCN3C(C)=O)cc1	none
CCCC(=O)NC(c1ccccc1Cl)c1ccc2cccnc2c1O (stereo not drawn)	PfHsp90 set2 113.3, tim23-1 inh 50.5 | tim23-1 confirm 52.9
